Entries with a potency or affinity are not part of this list. The source made the active and inactive calls. No rule for the calls is given here.

The conditions of the test: HEK293 cytotoxicity, plate reader; series mostly up to 26 µM.
On to `Cc1ccc2c(c1)[nH]c(=S)n2CCOc1ccccc1`, for which the compound was classed as inactive. In the case of `Cc1ccc(C(C)C)c(OCCn2c(=S)[nH]c3ccccc32)c1`, the call was inactive.

As for `OCc1nc2ccccc2n1CCOc1ccccc1`, the compound was called inactive.

For the compound `Fc1ccc(OCCn2c(=S)[nH]c3ccccc32)cc1`, the outcome was inactive. Then `FC(F)(F)c1cccc(OCCn2cnc3ccccc32)c1`, with “inactive”.

Consider `Clc1ccc(OCCn2cnc3ccccc32)cc1`, for which the result was inactive.

Turning to `CCCc1nc2ccccc2n1CCOc1ccccc1`, the outcome was inactive. For `CSc1nc2ccccc2n1CCOc1cc(C)ccc1C(C)C`, the compound was classed as inactive. For `COc1ccc(OCCn2cnc3ccccc32)cc1`, the compound was called inactive. Take `CC(C)Oc1ccc(OCCn2c(=S)[nH]c3ccccc32)cc1`: the call was inactive. Then `Cc1cccc(OCCn2cnc3ccccc32)c1`, with “inactive”; and `O=S(=O)(c1ccc(OCCn2cnc3ccccc32)cc1)N1CCOCC1`, with “inactive”. Turning to `Fc1ccc2c(c1)[nH]c(=S)n2CCOc1ccccc1`, the compound was called inactive. As to `Cc1cccc(OCCn2c(=S)[nH]c3c(F)cccc32)c1`, the compound was called inactive. In the case of `COc1ccccc1OCCn1c(=S)[nH]c2ccccc21` it was “inactive”; in that of `Cc1ccc(OCCn2cnc3ccccc32)c(C)c1`, “inactive”. Take `Clc1ccccc1OCCn1cnc2ccccc21`: the outcome was inactive. On to `Cc1ccccc1OCCn1cnc2ccccc21`, for which the result was inactive.

For `CC(C)Oc1ccc(OCCn2cnc3ccccc32)cc1`, the compound was called inactive. In the case of `COc1cccc(OCCn2cnc3ccccc32)c1` it was “inactive”. In the case of `CSc1nc2ccccc2n1CCOc1ccc(C)cc1`, the compound was classed as inactive. As for `S=c1[nH]c2cccc(Cl)c2n1CCOc1ccccc1`, the outcome was inactive. On to `Clc1ccc(OCCn2cnc3ccccc32)c(Cl)c1`, for which the compound was classed as inactive.

Regarding `CCCCc1nc2ccccc2n1CCOc1ccccc1`, the result was inactive. As to `Cc1cccc(OCCn2c(=S)[nH]c3ccccc32)c1`, the compound was called inactive.

For the compound `CS(=O)(=O)c1ccc(OCCn2cnc3ccccc32)cc1`, the result was inactive. On to `CCSc1nc2ccccc2n1CCOc1ccccc1`, for which the compound was classed as inactive. For `CCc1nc2ccccc2n1CCOc1ccccc1`, the result was inactive. For `Fc1cccc2c1[nH]c(=S)n2CCOc1ccccc1`, the result was inactive. Then `Cc1cc2ncn(CCOc3ccccc3)c2cc1C`, with “inactive”; and `Cc1ccc(OCCn2cnc3cc(C)c(C)cc32)cc1`, with “inactive”.

Values taken from PubChem BioAssay AID743316 (Broad Institute, 2014).
